Where “and” joins values, the source holds several entries; their conditions need not be identical. Equal values may be shown once. Results filed as inconclusive are left out. Some structures have more than one record in an assay (separate samples or runs), and their calls can disagree. Calls of active or inactive are those of the source. Unless noted, calls follow the shape of the dose curve; as a rule, active = well fitted curve in the direction sought with a large enough effect in the repeat runs; inconclusive = weak or mixed curves; inactive = no such curve, though single readings can be large; an effect the other way counts as inactive or inconclusive.
Columns and labels:
[1] = target: Aryl hydrocarbon receptor (Homo sapiens) (UniProt P35869); experiment: qHTS assay to identify small molecule that activate the aryl hydrocarbon receptor (AhR) signaling pathway (AID 743085); also: nearly all actives have a fitted effect of over 15% in size; also: potency is read from the fitted curve at half-maximal effect;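 as to activation: HG2L7.5c1 human HepG2 liver cells with stably integrated DRE-driven firefly reporter; series mostly up to about 70 µM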
Sequence of Aryl hydrocarbon receptor (Homo sapiens) (P35869 whole entry, looked up): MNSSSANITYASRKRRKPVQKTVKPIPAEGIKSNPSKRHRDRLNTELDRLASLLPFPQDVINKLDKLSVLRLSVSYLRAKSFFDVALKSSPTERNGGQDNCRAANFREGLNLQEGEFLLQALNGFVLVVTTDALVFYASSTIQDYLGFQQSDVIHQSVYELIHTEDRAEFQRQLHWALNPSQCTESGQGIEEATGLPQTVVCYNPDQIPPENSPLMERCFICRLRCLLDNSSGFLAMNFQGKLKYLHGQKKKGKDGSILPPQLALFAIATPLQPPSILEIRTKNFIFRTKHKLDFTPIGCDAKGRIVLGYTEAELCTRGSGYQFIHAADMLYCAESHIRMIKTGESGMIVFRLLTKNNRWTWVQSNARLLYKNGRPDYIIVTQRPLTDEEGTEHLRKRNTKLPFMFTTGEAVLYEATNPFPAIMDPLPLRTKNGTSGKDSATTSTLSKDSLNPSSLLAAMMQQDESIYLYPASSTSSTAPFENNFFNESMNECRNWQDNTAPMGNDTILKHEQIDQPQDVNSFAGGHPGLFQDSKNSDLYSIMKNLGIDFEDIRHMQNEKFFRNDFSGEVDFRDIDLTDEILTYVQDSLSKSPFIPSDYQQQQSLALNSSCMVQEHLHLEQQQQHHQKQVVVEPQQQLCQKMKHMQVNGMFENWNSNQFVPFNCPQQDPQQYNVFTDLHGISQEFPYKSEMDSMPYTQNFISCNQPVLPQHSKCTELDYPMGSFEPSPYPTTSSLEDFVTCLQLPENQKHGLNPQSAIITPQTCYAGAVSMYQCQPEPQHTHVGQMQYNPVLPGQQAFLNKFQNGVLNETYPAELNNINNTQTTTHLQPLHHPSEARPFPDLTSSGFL
Procedure, shortened: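 Steps: seed HepG2-AhR-luc cells; allow 5 h at 37C; pin-transfer test compound or vehicle; incubate 24 h at 37C; add viability dye (30 min, 37C) and read fluorescence; add luciferase substrate (30 min, RT) and read luminescence.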

[2] = target: Peroxisome proliferator-activated receptor gamma (Homo sapiens) (UniProt P37231); experiment: qHTS assay to identify small molecule agonists of the peroxisome proliferator-activated receptor gamma (PPARg) signaling pathway (AID 743094; active = well fitted activation curve with a large enough effect in the signal ratio in the repeat runs, not every such curve was filed as active; the % refers to the signal ratio)
Sequence of Peroxisome proliferator-activated receptor gamma (Homo sapiens) (P37231 whole entry, looked up): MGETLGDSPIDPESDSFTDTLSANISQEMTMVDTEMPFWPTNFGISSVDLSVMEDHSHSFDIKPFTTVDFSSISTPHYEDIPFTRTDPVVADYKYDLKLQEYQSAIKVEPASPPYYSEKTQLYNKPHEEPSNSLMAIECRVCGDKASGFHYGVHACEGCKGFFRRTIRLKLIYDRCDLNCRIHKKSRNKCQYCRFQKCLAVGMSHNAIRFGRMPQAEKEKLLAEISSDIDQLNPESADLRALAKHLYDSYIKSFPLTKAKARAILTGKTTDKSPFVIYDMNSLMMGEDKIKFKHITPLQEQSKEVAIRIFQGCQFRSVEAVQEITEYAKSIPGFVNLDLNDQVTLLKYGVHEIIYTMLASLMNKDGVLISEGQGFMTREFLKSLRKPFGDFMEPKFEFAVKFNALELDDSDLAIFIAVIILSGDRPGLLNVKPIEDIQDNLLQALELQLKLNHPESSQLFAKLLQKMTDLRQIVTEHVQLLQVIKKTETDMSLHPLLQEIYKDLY
Procedure, shortened: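 Beta-lactamase FRET fluorescence was the read-out after a 1 h room-temperature substrate step, following 17 h compound treatment at 37C of HEK293H cells expressing a UAS-driven bla reporter responsive to PPARg.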

[3] = qHTS assay to identify small molecule antagonists of the peroxisome proliferator-activated receptor gamma (PPARg) signaling pathway - cell viability counter screen (AID 743194); also: nearly all actives have a fitted effect of over 55% in size; also: potency is read from the fitted curve at half-maximal effect
Procedure, shortened: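 Viability was measured as CellTiter-Glo luminescence in GeneBLAzer PPARg UAS-bla HEK293H cells. These cells had been exposed 17 h at 37 C to compounds together with rosiglitazone at 50 nM final, with the beta-lactamase readout taken in the same wells.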

[4] = qHTS assay for small molecule agonists of the antioxidant response element (ARE) signaling pathway (AID 743202; active = well fitted activation curve with a large enough effect in the signal ratio in the repeat runs, not every such curve was filed as active; the % refers to the signal ratio; also: potency is read from the fitted curve at half-maximal effect)
Procedure, shortened: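 Quantitative high-throughput format in HepG2 cells bearing an integrated ARE-beta-lactamase reporter. Compound exposure lasted 16 h at 37 C, and fluorescence was read 2 h after adding LiveBLAzer B/G substrate at room temperature.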

[5] = qHTS assay for small molecule agonists of the antioxidant response element (ARE) signaling pathway - cell viability counter screen (AID 743203; calls by dose curve; also: nearly all actives have a fitted effect of over 55% in size; also: potency is read from the fitted curve at half-maximal effect)
Procedure, shortened: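 HepG2 cells carrying ARE-driven beta-lactamase; 2,000 cells/well; 5 hrs plating; compound pinned from DMSO; 16 hrs 37C/5% CO2; CellTiter-Glo added; 30 min RT; luminescence.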

[6] = qHTS assay for small molecule activators of the heat shock response signaling pathway - cell viability counter screen (AID 743209); also: nearly all actives have a fitted effect of over 50% in size; also: potency is read from the fitted curve at half-maximal effect
Procedure, shortened: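 Luminescence from CellTiter-Glo, added after the beta-lactamase FRET read, gave the viability signal. Cells were HSE-bla HeLa treated with DMSO-dissolved compounds for 5 h at 37 C following overnight plating.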

[7] = qHTS assay for small molecule activators of the heat shock response signaling pathway (AID 743210; active = well fitted activation curve with a large enough effect in the signal ratio in the repeat runs, with a control signal flat, not every such curve was filed as active; the % refers to the signal ratio;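 also: HeLa cells with beta-lactamase reporter driven by heat shock elements; series mostly up to about 63 µM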)
Procedure, shortened: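 HeLa HSE-bla cells, overnight plating; cpd in DMSO 5 h, 37 C; LiveBLAzer B/G FRET substrate 2.5 h RT; fluorescence intensity read.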

[8] = qHTS assay to identify small molecule agonists of the peroxisome proliferator-activated receptor delta (PPARd) signaling pathway - cell viability counter screen (AID 743211); also: nearly all actives have a fitted effect of over 55% in size; also: potency is read from the fitted curve at half-maximal effect
Procedure, shortened: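 Viability of GeneBLAzer PPARd UAS-bla HEK293H cells was assessed after 17 h compound incubation at 37C, using CellTiter-Glo reagent added after the reporter read and luminescence recorded 30 min later.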

[9] = target: Peroxisome proliferator-activated receptor delta (Homo sapiens) (UniProt Q03181); experiment: qHTS assay to identify small molecule agonists of the peroxisome proliferator-activated receptor delta (PPARd) signaling pathway (AID 743212; calls by dose curve)
Sequence of Peroxisome proliferator-activated receptor delta (Homo sapiens) (Q03181 whole entry, looked up): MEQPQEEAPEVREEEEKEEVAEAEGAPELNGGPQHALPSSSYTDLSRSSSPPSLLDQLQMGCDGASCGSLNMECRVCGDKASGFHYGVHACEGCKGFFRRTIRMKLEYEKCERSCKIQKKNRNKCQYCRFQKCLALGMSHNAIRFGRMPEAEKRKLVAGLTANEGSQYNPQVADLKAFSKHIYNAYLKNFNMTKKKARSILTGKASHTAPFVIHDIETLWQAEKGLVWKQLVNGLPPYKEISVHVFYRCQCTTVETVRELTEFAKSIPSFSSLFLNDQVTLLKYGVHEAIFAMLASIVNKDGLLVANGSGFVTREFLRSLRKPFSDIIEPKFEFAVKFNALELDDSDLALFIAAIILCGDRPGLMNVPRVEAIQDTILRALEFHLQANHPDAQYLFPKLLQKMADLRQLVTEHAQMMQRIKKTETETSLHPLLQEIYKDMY
Procedure, shortened: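 HEK293H PPARd-bla cells; 5 h preincubation 37 C/5% CO2; compound (DMSO) 37 C; LiveBLAzer B/G FRET substrate 2 h RT; fluorescence intensity.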

[10] = qHTS assay to identify small molecule antagonists of the peroxisome proliferator-activated receptor delta (PPARd) signaling pathway - cell viability counter screen (AID 743213); also: nearly all actives have a fitted effect of over 50% in size; also: potency is read from the fitted curve at half-maximal effect
Procedure, shortened: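 Luminescence from CellTiter-Glo, added after the bla read and incubated 30 min at room temperature, gives viability of HEK293H PPARd-bla cells exposed to compounds for 17 h at 37 C with 300 nM L165041.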

[11] = target: Bile acid receptor (Homo sapiens) (UniProt Q96RI1); experiment: qHTS assay to identify small molecule antagonists of the farnesoid-X-receptor (FXR) signaling pathway (AID 743217; active = well fitted inhibition curve with a large enough effect in the signal ratio in the repeat runs, not every such curve was filed as active; the % refers to the signal ratio)
Sequence of Bile acid receptor (Homo sapiens) (Q96RI1 whole entry, looked up): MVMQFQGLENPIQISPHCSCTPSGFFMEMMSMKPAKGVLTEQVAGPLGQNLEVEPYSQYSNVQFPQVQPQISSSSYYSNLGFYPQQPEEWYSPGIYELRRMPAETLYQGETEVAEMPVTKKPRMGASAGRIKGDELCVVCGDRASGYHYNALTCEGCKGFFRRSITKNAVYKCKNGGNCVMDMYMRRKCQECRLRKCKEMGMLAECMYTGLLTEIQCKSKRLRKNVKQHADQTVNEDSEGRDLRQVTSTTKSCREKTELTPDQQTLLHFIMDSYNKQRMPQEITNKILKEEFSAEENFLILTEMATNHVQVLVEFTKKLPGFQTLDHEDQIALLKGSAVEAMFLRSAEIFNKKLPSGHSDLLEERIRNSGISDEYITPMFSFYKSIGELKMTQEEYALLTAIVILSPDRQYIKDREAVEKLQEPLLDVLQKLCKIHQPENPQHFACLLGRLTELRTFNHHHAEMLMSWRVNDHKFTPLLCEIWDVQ
Procedure, shortened: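 HEK 293T FXR-UAS-bla, 5000 cells/well; compound + CDCA 50 uM final; 16 h, 37 °C; B/G FRET substrate 2 h RT; fluorescence.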

[12] = qHTS assay to identify small molecule agonists of the farnesoid-X-receptor (FXR) signaling pathway - cell viability counter screen (AID 743218); also: nearly all actives have a fitted effect of over 45% in size; also: potency is read from the fitted curve at half-maximal effect
Procedure, shortened: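 HEK 293T FXR-bla cells; 5 h pre-incubation, 16 h compound exposure at 37 C; LiveBLAzer substrate 2 h RT, then CellTiter-Glo 30 min RT, luminescence.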

[13] = target: Bile acid receptor (Homo sapiens) (UniProt Q96RI1); experiment: qHTS assay to identify small molecule agonists of the farnesoid-X-receptor (FXR) signaling pathway (AID 743220; active = well fitted activation curve with a large enough effect in the signal ratio in the repeat runs, not every such curve was filed as active; the % refers to the signal ratio)
Procedure, shortened: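 Beta-lactamase reporter under UAS control in GeneBLAzer FXR HEK 293T cells (5000/well) measured with LiveBLAzer FRET substrate after 2 h at room temperature. Compound exposure lasted 16 h at 37C.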

[14] = qHTS assay to identify small molecule antagonists of the farnesoid-X-receptor (FXR) signaling pathway - cell viability counter screen (AID 743221; active = well fitted cell-killing curve with a large enough effect in the repeat runs, not every such curve was filed as active; also: nearly all actives have a fitted effect of over 50% in size)
Procedure, shortened: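 Quantitative HTS of the Tox21 10K library run in parallel with the beta-lactamase reporter read. HEK 293T cells carrying a UAS-driven bla reporter got compound and 50 uM CDCA (final) for 16 h; ATP-based luminescence followed.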

[15] = target: Vitamin D3 receptor (Homo sapiens) (UniProt P11473); experiment: qHTS assay to identify small molecule agonists of the vitamin D receptor (VDR) signaling pathway (AID 743222; calls by dose curve)
Sequence of Vitamin D3 receptor (Homo sapiens) (P11473 whole entry, looked up): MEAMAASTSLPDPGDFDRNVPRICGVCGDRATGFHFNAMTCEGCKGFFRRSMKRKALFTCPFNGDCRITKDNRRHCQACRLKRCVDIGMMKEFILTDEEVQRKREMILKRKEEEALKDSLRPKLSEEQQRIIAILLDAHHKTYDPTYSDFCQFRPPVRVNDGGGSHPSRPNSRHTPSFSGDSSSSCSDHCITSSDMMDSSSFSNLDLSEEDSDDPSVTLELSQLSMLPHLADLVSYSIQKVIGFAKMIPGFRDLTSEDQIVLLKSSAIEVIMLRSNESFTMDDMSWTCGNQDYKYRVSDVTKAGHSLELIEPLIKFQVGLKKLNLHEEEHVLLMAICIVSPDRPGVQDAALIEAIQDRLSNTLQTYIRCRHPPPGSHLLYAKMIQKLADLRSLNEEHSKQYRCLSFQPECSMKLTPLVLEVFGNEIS
Procedure, shortened: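 VDR-bla cells, 2,000/well; 4 h preincubation 37C; cpd (DMSO) 16 h; LiveBLAzer B/G substrate 2 h RT; fluorescence intensity read.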

[16] = target: Vitamin D3 receptor (Homo sapiens) (UniProt P11473); experiment: qHTS assay to identify small molecule antagonists of the vitamin D receptor (VDR) signaling pathway (AID 743223; active = well fitted inhibition curve with a large enough effect in the signal ratio in the repeat runs, not every such curve was filed as active; the % refers to the signal ratio)
Procedure, shortened: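 Fluorescence from LiveBLAzer B/G FRET substrate, read after 2 h at room temperature, reflects beta-lactamase reporter activity in VDR-bla cells treated 16 h at 37C with compounds and agonist 1alpha,25-dihydroxyvitamin D3 (3 nM final).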

[17] = qHTS assay to identify aromatase inhibitors - cell viability counter screen (AID 743084);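 also: cells stimulated with testosterone during compound exposure; nearly all actives have a fitted effect of over 55% in size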; also: potency is read from the fitted curve at half-maximal effect
[18] = target: Peroxisome proliferator-activated receptor delta (Homo sapiens) (UniProt Q03181); experiment: qHTS assay to identify small molecule antagonists of the peroxisome proliferator-activated receptor delta (PPARd) signaling pathway (AID 743215; active = well fitted inhibition curve with a large enough effect in the signal ratio in the repeat runs, not every such curve was filed as active; the % refers to the signal ratio;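 also: cells stimulated with agonist L165041 at 300 nM final during compound exposure; series mostly up to about 62 µM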)
Procedure, shortened: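 Read-out is beta-lactamase FRET fluorescence, measured 2 h after substrate addition at room temperature. Beforehand, UAS-bla HEK293H cells carrying the PPARd reporter were exposed to compounds with L165041 at 300 nM final for 17 h at 37 C.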

[19] = qHTS assay to identify small molecule that activate the aryl hydrocarbon receptor (AhR) signaling pathway - cell viability counter screen (AID 743086); also: nearly all actives have a fitted effect of over 45% in size; also: potency is read from the fitted curve at half-maximal effect
Procedure, shortened: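 Cytotoxicity counter screen: CellTiter-Fluor signal (30 min, 37 C) in 4000 HepG2 cells/well carrying the DRE-luciferase reporter, following 24 h compound exposure at 37 C.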

[20] = target: Peroxisome proliferator-activated receptor gamma (Homo sapiens) (UniProt P37231); experiment: qHTS assay to identify small molecule antagonists of the peroxisome proliferator-activated receptor gamma (PPARg) signaling pathway (AID 743191; calls by dose curve; also: nearly all actives have a fitted effect of over 30% in size; also: potency is read from the fitted curve at half-maximal effect)
Procedure, shortened: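 Beta-lactamase reporter under UAS control in HEK293H PPARg-bla cells; compound treatment 17 h at 37C. Read-out: fluorescence intensity after 1 h room-temperature incubation with LiveBLAzer B/G FRET substrate.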

Measured: Potency

CCCCCC=O
not listed: [17] | [18] | [19] | [20]
inactive: all other assays above

CC1(C)C(C=C(Cl)Cl)C1C(=O)OCc1cccc(Oc2ccccc2)c1 (stereo not drawn)
not listed: [2] | [11] | [13] | [19] | [20]
inactive: all other assays above

CC1(C)NC(=O)N(c2ccc([N+](=O)[O-])c(C(F)(F)F)c2)C1=O
active: [4] 6.86 µM and 26.6 µM
not listed: [9] | [14] | [18] | [19] | [20]
inactive: all other assays above

C=CC(=O)OCCCC
not listed: [2] | [14] | [19] | [20]
inactive: all other assays above

C1CN(SSN2CCOCC2)CCO1
active: [17] 61.1 µM
not listed: [7] | [15] | [16] | [19] | [20]
inactive: all other assays above

COc1ccc(-c2coc3cc(O)cc(O)c3c2=O)cc1
active: [1] 9.77 µM and 9.69 µM
not listed: [2] | [4] | [9] | [11] | [13] | [14] | [17]
inactive: all other assays above

C=C[C@H]1CN2CC[C@H]1C[C@H]2[C@H](O)c1ccnc2ccc(OC)cc12
inactive: [17] | [19] | [3] | [5] | [6] | [8] | [9] | [18] | [12] | [14]

CCCN1C=CN(C)C1
not listed: [2] | [7] | [19] | [20]
inactive: all other assays above

O=[Se](O)O
27.3 µM (active) and inactive: [19]
not listed: [1] | [2] | [11] | [13] | [14] | [15] | [16] | [20]
inactive: all other assays above

Cc1cccc(Nc2ccccc2C(=O)O)c1C
active: [20] 43.6 µM
inactive: [17] | [1] | [3] | [5] | [6] | [8] | [10] | [18] | [12]

CC(=O)[C@@]1(O)CC[C@H]2[C@@H]3C[C@H](C)C4=CC(=O)C=C[C@]4(C)[C@@]3(F)[C@@H](O)C[C@@]21C
not listed: [7] | [14] | [18] | [19] | [20]
inactive: all other assays above

O=C(CCCN1CCC(O)(c2ccc(Cl)cc2)CC1)c1ccc(F)cc1
30.9 µM (active) and inactive: [12]
inactive: [17] | [1] | [3] | [6] | [11] | [13]
54.5 µM (active) and inactive: [5]
active: [10] 30.9 µM and 21.1 µM

CC1=CC(C)(C)Nc2ccccc21
not listed: [1] | [11] | [13] | [14] | [16] | [19] | [20]
inactive: all other assays above

Oc1ccc(C(c2ccc(O)cc2)C(Cl)(Cl)Cl)cc1
active: [20] 6.92 µM | [3] 43.5 µM | [5] 68.6 µM | [8] 54.9 µM | [10] 38.9 µM
inactive: [1] | [6] | [14] | [15]

CCC(=O)O[C@H]1[C@H](O[C@@H]2[C@@H](C)[C@H](O[C@H]3C[C@@](C)(OC)[C@@H](O)[C@H](C)O3)[C@@H](C)C(=O)O[C@H](CC)[C@@](C)(O)[C@H](O)[C@@H](C)C(=O)[C@H](C)C[C@@]2(C)O)O[C@H](C)C[C@@H]1N(C)C
32.5 µM (active) and inactive: [12]
active: [17] 18.1 µM
40.5 µM (active) and inactive: [5]
23 µM (active) and inactive: [10]
inactive: [1] | [2] | [3] | [4] | [6] | [7] | [8] | [15]

C=C1C[C@H]2[C@@H]3C=C(C)C4=CC(=O)CC[C@]4(C)[C@H]3CC[C@]2(C)[C@@]1(OC(C)=O)C(C)=O
inactive: [17] | [1] | [2] | [3] | [5] | [6] | [7] | [8] | [10] | [12]
active: [4] 17.6 µM and 29.8 µM

NC[C@H](O)c1ccc(O)c(O)c1
inactive: [17] | [1] | [2] | [3] | [5] | [6] | [8] | [10] | [12]

Cc1ccc(N)c([N+](=O)[O-])c1
not listed: [1] | [11] | [13] | [19] | [20]
inactive: all other assays above

CC1(C)O[C@@H]2C[C@H]3[C@@H]4C[C@H](F)C5=CC(=O)C=C[C@]5(C)[C@@]4(F)[C@@H](O)C[C@]3(C)[C@]2(C(=O)CO)O1
not listed: [7] | [11] | [13] | [14] | [15] | [18] | [19] | [20]
inactive: all other assays above

c1ccc2cc3ccccc3cc2c1
not listed: [1] | [7] | [14]
inactive: all other assays above

Clc1ccc(Sc2cc(Cl)c(Cl)cc2Cl)cc1
not listed: [1] | [7] | [9] | [11] | [13] | [18] | [19] | [20]
inactive: all other assays above

O=C1OC2(c3ccccc31)c1cc(I)c(O)c(I)c1Oc1c2cc(I)c(O)c1I
inactive and 33.4 µM (active): [10]
23.7 µM (active) and inactive: [1]
not listed: [2] | [11] | [13] | [15] | [17] | [19] | [20]
inactive: all other assays above

C=C[C@@]1(C)CC(=O)[C@]2(O)[C@@]3(C)[C@@H](O)CCC(C)(C)[C@@H]3[C@H](O)[C@H](OC(C)=O)[C@@]2(C)O1
inactive: [17] | [1] | [2] | [3] | [4] | [5] | [7] | [9] | [15]
24.5 µM (active) and inactive: [6]
active: [10] 9.77 µM | [12] 9.77 µM and 8.41 µM

ClC/C=C/CCl
active: [4] 24.1 µM and 24.5 µM
not listed: [1] | [7] | [11] | [13] | [20]
inactive: all other assays above

O=C(O)COCCN1CCN(C(c2ccccc2)c2ccc(Cl)cc2)CC1 (stereo not drawn)
not listed: [1] | [4] | [7] | [20]
inactive: all other assays above

— PubChem BioAssay (Tox21)
